# According to PubChem BioAssay (Tox21):
# Where “and” joins values, the source holds several entries; their conditions need not be identical. Identical values can stand only once. Records with an inconclusive call do not appear. Where a call stands in place of a potency, no number is given. More than one record can exist for a structure, and the calls need not agree. Calls of active or inactive are those of the source. Unless noted, the call rests on the fitted dose curve; in most records, active means well fitted curve in the direction sought with a large enough effect in the repeat runs; inconclusive means weak or mixed curves; inactive means no such curve, though single readings can be large; an effect the other way counts as inactive or inconclusive.
# Experiments:
# [1] = qHTS assay to identify small molecule antagonists of the estrogen related receptor (ERR) signaling pathway from Tox21 library - cell viability counter screen (AID 1224834); further: nearly all actives have a fitted effect of over 30% in size
# In short: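 After 17.5 h of compound exposure at 37 C, ERR cells are incubated with CellTiter-Fluor for 30 min and fluorescence intensity serves as the viability measure.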
# [2] = target: Luciferin 4-monooxygenase (Photinus pyralis) (UniProt P08659); test: qHTS assay to identify small molecule inhibitors of firefly luciferase (AID 1224835); further: nearly all actives have a fitted effect of over 25% in size; further: potency means the concentration at half of the fitted maximal effect
# Chain of Luciferin 4-monooxygenase (Photinus pyralis) (P08659 whole entry, looked up): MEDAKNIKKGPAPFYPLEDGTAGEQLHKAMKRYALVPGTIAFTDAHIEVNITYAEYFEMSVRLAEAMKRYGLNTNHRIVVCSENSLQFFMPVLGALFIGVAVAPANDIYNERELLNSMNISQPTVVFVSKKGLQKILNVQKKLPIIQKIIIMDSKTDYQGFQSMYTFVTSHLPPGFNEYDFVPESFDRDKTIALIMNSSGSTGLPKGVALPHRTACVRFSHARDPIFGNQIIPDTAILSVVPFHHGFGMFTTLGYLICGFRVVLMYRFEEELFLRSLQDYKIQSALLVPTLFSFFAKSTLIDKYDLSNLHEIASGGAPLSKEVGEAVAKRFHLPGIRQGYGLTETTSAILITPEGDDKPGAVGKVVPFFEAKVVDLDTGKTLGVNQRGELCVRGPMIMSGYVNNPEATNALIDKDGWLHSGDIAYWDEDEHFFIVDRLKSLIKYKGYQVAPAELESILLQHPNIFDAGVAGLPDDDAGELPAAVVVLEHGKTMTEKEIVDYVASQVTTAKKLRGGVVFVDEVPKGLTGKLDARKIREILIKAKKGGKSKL
# In short: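 Inhibition of purified Photinus luciferase is measured by luminescence. Substrate levels (D-luciferin, ATP) sit at their KM values. Each compound is tested in a concentration series.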
# [3] = qHTS assay to identify small molecule agonists of the constitutive androstane receptor (CAR) signaling pathway - cell viability counter screen (AID 1224836); further: nearly all actives have a fitted effect of over 45% in size
# In short: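 Counter screen multiplexed with the CAR reporter readout: HepG2 cells co-transfected with hCAR and the CYP2B6-2.2kb construct receive a 15-concentration compound series and 0.75 uM PK11195 (final), then CellTiter-Fluor fluorescence is read after 23 h.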
# [4] = qHTS assay to identify small molecule antagonists of the estrogen related receptor signaling pathway with the pleiotropic PPARgamma coactivator (PGC) from Tox21 10K library - cell viability counter screen (AID 1224840; active means well fitted cell-killing curve with a large enough effect in the repeat runs, not every such curve was filed as active; further: nearly all actives have a fitted effect of over 40% in size)
# In short: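 Following seeding of 2,000 PGC/ERR cells/well and 6 hours' incubation, test compounds were delivered in DMSO. The plates then sat 17.5 hours at 37 C before a fluorogenic live-cell protease reagent (CellTiter-Fluor) was read after 30 min.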
# [5] = qHTS assay to identify small molecule agonists of H2AX (AID 1224845; active means well fitted activation curve with a large enough effect in the signal ratio in the repeat runs, not every such curve was filed as active; the % refers to the signal ratio)
# In short: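 Phospho-H2AX Ser139 measured by HTRF (ex 320 nm; em 665 and 620 nm) after 24 hr antibody incubation. Compounds, 15 concentrations, 0.76% DMSO, were applied to CHO-K1 cells for 3hr at 37C before lysis.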
# [6] = qHTS assay to identify small molecule agonists of the hypoxia (HIF-1) signaling pathway (AID 1224846; active means well fitted activation curve with a large enough effect in the signal ratio in the repeat runs, not every such curve was filed as active; the % refers to the signal ratio)
# In short: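 A low-serum medium (0.5% dialyzed FBS) holding 2,000 HRE-bla ME-180 cells per well is preincubated for 5 hrs, dosed with compounds by pintool, and kept a further 17 hrs at 37C, 5% CO2 before CCF4-AM FRET detection of beta-lactamase.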
# [7] = qHTS assay to identify small molecule agonists of H2AX - cell viability counter screen (AID 1224847; calls by dose curve; further: top concentration of the series differs between compounds; nearly all actives have a fitted effect of over 30% in size)
# In short: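 We seed wild-type CHO-K1 cells overnight, treat them for 3 hr at 37C with compounds in 15-concentration series, and quantify remaining viability by CellTiter-Glo luminescence.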
# [8] = qHTS RealTime-Glo MT Cell Viability Assay in HepG2 cells - 24 hour (AID 1224867); further: nearly all actives have a fitted effect of over 50% in size
# In short: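 Luminescence read-out: viable HepG2 cells reduce a prosubstrate to a NanoLuc substrate, giving a signal proportional to live cell number. Reads taken at 0, 8, 16, 24, 32 and 40 h of compound exposure at 37 C.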
# [9] = qHTS RealTime-Glo MT Cell Viability Assay in HEK293 cells - 32 hour (AID 1224868); further: top concentration of the series differs between compounds; nearly all actives have a fitted effect of over 50% in size
# In short: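 Nonlytic real-time viability readout: viable cells convert prosubstrate to NanoLuc substrate, giving luminescence proportional to live cell number. HEK293, 600 cells/well, compound added after 5 h, continuous culture at 37 C.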
# [10] = A CellTox Green Cytotoxicity Assay to monitor cytotoxicity in HEK293 cells - 0 hour (AID 1224869); further: nearly all actives have a fitted effect of over 50% in size
# In short: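 Fluorescence intensity, read at 0, 8, 16, 24, 32 and 40 h of compound treatment, reflected dye binding to DNA of dead HEK293 cells; compounds (23 nL, DMSO) were added 5 h after plating cells with reagent.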
# [11] = qHTS assay to identify small molecule antagonists of the constitutive androstane receptor (CAR) signaling pathway - cell viability counter screen (AID 1224837); further: nearly all actives have a fitted effect of over 45% in size
# In short: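 Counter screen run in HepG2-CYP2B6-hCAR cells: 4 hr settle, compound titration (15 concentrations) with 50 nM CITCO, 23 hr at 37 C/5% CO2, CellTiter-Fluor fluorescence.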
# [12] = qHTS assay to identify small molecule agonists of the hypoxia (HIF-1) signaling pathway - cell viability counter screen (AID 1224844; calls by dose curve; further: nearly all actives have a fitted effect of over 50% in size)
# In short: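 Cells (HRE-bla ME-180, 2,000 per well) sat 5 hrs at 37C, got compound for 17 hrs, were read for CCF4-AM FRET, and were finally lysed with CellTiter-Glo for a 30 min room-temperature luminescence read.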
# [13] = target: Nuclear receptor subfamily 1 group I member 3 (Homo sapiens) (UniProt Q14994); test: qHTS assay to identify small molecule antagonists of the constitutive androstane receptor (CAR) signaling pathway (AID 1224838);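 further: HepG2 cells stably expressing hCAR with CYP2B6 luciferase reporter stimulated by CITCO; nearly all actives have a fitted effect of over 40% in size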
# Chain of Nuclear receptor subfamily 1 group I member 3 (Homo sapiens) (Q14994 whole entry, looked up): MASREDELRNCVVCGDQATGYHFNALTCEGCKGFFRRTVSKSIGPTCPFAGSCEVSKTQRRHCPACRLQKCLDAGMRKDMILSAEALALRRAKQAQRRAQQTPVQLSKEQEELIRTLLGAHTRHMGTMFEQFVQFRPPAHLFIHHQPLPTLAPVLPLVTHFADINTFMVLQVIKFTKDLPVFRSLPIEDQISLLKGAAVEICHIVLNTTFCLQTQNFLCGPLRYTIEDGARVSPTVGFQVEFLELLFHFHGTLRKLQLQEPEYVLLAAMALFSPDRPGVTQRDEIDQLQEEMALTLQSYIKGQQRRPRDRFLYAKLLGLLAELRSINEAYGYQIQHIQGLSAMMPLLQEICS
# In short: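 Cell line: HepG2 double-stable for hCAR and CYP2B6-2.2kb reporter. Agonist: CITCO, 50 nM final. Compounds: 15 concentrations, 24 h, 37 C. Detection: ONE-Glo luminescence.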
# [14] = target: Nuclear receptor subfamily 1 group I member 3 (Homo sapiens) (UniProt Q14994); test: qHTS assay to identify small molecule agonists of the constitutive androstane receptor (CAR) signaling pathway (AID 1224839); further: nearly all actives have a fitted effect of over 15% in size
# In short: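 A 15-concentration quantitative screen uses HepG2 cells co-transfected stably with human CAR and CYP2B6-2.2kb reporter. Treatment lasts 24 h with 0.75 uM PK11195 final present; ONE-Glo luminescence is the signal.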
# [15] = target: Thyrotropin receptor (Homo sapiens) (UniProt P16473); test: qHTS assay to identify small molecule agonists of the thyroid stimulating hormone receptor (TSHR) signaling pathway (AID 1224843; calls by dose curve; further: nearly all actives have a fitted effect of over 45% in size)
# Chain of Thyrotropin receptor (Homo sapiens) (P16473 whole entry, looked up): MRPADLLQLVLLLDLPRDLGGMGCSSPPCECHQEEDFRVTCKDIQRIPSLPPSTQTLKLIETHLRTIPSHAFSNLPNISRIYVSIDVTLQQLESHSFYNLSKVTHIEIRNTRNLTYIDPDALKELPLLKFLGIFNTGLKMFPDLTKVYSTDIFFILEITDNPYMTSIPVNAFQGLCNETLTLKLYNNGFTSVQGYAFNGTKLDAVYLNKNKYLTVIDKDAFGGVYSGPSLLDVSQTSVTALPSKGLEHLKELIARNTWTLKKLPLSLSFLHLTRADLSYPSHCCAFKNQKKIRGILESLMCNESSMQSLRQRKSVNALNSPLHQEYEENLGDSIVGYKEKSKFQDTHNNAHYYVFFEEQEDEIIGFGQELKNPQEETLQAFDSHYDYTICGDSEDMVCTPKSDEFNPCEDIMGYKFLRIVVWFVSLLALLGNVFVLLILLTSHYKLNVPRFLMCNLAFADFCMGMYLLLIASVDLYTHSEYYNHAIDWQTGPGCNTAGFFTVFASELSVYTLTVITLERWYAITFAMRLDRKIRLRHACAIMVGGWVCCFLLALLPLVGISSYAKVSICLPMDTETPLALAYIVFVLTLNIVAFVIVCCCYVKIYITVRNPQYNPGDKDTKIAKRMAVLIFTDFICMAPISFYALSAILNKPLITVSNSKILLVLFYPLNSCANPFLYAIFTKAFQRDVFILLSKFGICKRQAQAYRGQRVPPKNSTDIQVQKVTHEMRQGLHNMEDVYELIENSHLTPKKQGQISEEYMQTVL
# In short: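 Screening of the Tox21 10K collection used HEK293 cells engineered with TSHR at 800 cells per well. After a 30-min room-temperature compound exposure, HTRF cAMP reagents were added and fluorescence recorded 1 h later.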
# [16] = qHTS assay to identify small molecule antagonists of the estrogen related receptor signaling pathway with the pleiotropic PPARgamma coactivator (PGC) from Tox21 10K library (AID 1224841; call rule not given here)
# In short: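 qHTS antagonist format: PGC/ERR cells, 2k/well, compound in DMSO by pin transfer after 6 h attachment, 18 h treatment at 37 C, One-Glo luminescence read at 30 min.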
# [17] = qHTS assay to identify small molecule agonists of the estrogen related receptor signaling pathway with the pleiotropic PPARgamma coactivator (PGC) from Tox21 10K library (AID 1224842); further: nearly all actives have a fitted effect of over 15% in size
# In short: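 Luminescence from One-Glo (30 min, room temperature) measured after PGC/ERR cells had 18 h at 37 C with pinned compound (23 nL in DMSO). Cells had been seeded at 2,000 per well and pre-incubated 6 h.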
# [18] = qHTS assay to identify small molecule antagonists of the estrogen related receptor (ERR) signaling pathway from Tox21 library (AID 1224848); further: nearly all actives have a fitted effect of over 50% in size
# In short: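 Antagonist-mode screen of the Tox21 10K library in an NTP-provided ERR reporter cell line; 18 h compound exposure at 37 C, luminescence measured with ONE-Glo.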
# [19] = qHTS assay to identify small molecule agonists of the estrogen related receptor (ERR) signaling pathway from Tox21 library (AID 1224849; calls by dose curve; further: nearly all actives have a fitted effect of over 15% in size); conditions: ERR reporter cell line, ONE-Glo luciferase, 18 h
# In short: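 Screening used an NTP-provided ERR luciferase cell line. Compounds in DMSO were added 6 h after seeding and left 18 h at 37 C before a 30 min ONE-Glo step and luminescence reading.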
Compound,Potency [1],Potency [2],Potency [3],Potency [4],Potency [5],outcome [6],Potency [7],outcome [8],Potency [9],Potency [10],Potency [11],Potency [12],Potency [13],Potency [14],Potency [15],Potency [16],Potency [17],Potency [18],"activity change, positive = activation ([19]; at 92.4 µM (top of the series))","activity change, positive = activation ([19]; at 42.5 µM (top of the series))"
CCCCCCCCCCCCCCCCCC(=O)O,inactive,70.5 µM (active) and inactive,inactive,inactive,inactive,inactive,inactive,inactive,inactive,inactive,–,–,–,–,–,–,–,–,–,–
CCCOC(=O)c1ccccc1C(=O)OCCC,inactive,inactive,inactive,inactive,inactive,inactive,inactive,inactive,inactive,–,inactive,inactive,–,–,–,–,–,–,–,–
Nc1cc(Cl)cc(Cl)c1,inactive,inactive,inactive,inactive,inactive,inactive,inactive,inactive,inactive,inactive,–,–,inactive,inactive,inactive,–,–,–,–,–
Cc1ccc(N=C=O)cc1N=C=O,inactive,40.9 µM (active) and 63.1 µM (active) and inactive,inactive,inactive,inactive,inactive,inactive,inactive,inactive,–,–,–,inactive,inactive,–,inactive,inactive,inactive,1.23% (inactive) and -0.244% (inactive) and 4.95% (inactive),–
C=CC(=O)OCC(CC)CCCC (stereo not given),inactive,–,inactive,inactive,inactive,inactive,inactive,inactive,inactive,–,–,inactive,inactive,inactive,inactive,inactive,inactive,inactive,0.98% (inactive) and -12% (inactive),–
Nc1ccc([As](=O)(O)O)cc1,–,inactive,inactive,inactive,inactive,inactive,inactive,inactive,inactive,inactive,inactive,–,inactive,inactive,inactive,–,–,–,–,–
N#Cc1ccccn1,–,inactive,inactive,inactive,inactive,inactive,inactive,inactive,inactive,inactive,inactive,inactive,inactive,inactive,inactive,–,–,–,–,–
C=CC(=O)OCCCCCC(C)C,inactive,inactive,inactive,inactive,inactive,inactive,inactive,inactive,inactive,inactive,–,–,–,–,inactive,–,–,–,–,–
COc1nc(NC(C)C)nc(NC(C)C)n1,–,inactive,inactive,inactive,inactive,inactive,inactive,inactive,inactive,–,inactive,–,inactive,inactive,inactive,inactive,inactive,inactive,1.12% (inactive) and 6.24% (inactive),–
Nc1nc(N)nc(NC2CC2)n1,inactive,inactive,inactive,inactive,inactive,inactive,inactive,inactive,inactive,inactive,–,–,–,–,inactive,inactive,inactive,inactive,-4.5% (inactive) and 0.923% (inactive),7.96% (inactive)
CC(=O)/C=C/c1ccccc1,inactive,inactive,inactive,inactive,inactive,inactive,inactive,inactive,inactive,inactive,–,inactive,inactive,inactive,inactive,–,–,–,–,–
c1ccc2c(c1)CCCC2,–,inactive,inactive,inactive,inactive,inactive,inactive,inactive,inactive,–,inactive,–,inactive,inactive,inactive,–,–,–,–,–
ClCCOCCCl,inactive,inactive,inactive,inactive,inactive,inactive,inactive,inactive,inactive,–,–,inactive,–,–,inactive,–,–,–,–,–
CCOc1ccc(N)cc1,–,inactive and 79.6 µM (active),inactive,inactive,inactive,inactive,inactive,inactive,inactive,–,inactive,inactive,inactive,inactive,inactive,inactive,inactive,–,-23.9% (inactive) and -14.2% (inactive),–
CC(=O)C1CCOC1=O (stereo not given),inactive,inactive,inactive,inactive,inactive,inactive,inactive,inactive,inactive,inactive,inactive,–,–,–,inactive,–,–,–,–,–
